What all share (set-up): scale not given: direction of the effect not stated beside the values
The target in assay [1] is Protein translocase subunit SecA (Escherichia coli (strain K12)) (UniProt P10408). Briefly: Assay to Identify E. coli SecA ATPase Inhibitors. Type of assay: functional. The conditions noted are these: 30 µM.
Assay [2] has as its target T1, Ubiquitin-activating enzyme e1, putative (Leishmania donovani (strain BPK282A1)) (UniProt E9BSI1).
T1 sequence (whole entry): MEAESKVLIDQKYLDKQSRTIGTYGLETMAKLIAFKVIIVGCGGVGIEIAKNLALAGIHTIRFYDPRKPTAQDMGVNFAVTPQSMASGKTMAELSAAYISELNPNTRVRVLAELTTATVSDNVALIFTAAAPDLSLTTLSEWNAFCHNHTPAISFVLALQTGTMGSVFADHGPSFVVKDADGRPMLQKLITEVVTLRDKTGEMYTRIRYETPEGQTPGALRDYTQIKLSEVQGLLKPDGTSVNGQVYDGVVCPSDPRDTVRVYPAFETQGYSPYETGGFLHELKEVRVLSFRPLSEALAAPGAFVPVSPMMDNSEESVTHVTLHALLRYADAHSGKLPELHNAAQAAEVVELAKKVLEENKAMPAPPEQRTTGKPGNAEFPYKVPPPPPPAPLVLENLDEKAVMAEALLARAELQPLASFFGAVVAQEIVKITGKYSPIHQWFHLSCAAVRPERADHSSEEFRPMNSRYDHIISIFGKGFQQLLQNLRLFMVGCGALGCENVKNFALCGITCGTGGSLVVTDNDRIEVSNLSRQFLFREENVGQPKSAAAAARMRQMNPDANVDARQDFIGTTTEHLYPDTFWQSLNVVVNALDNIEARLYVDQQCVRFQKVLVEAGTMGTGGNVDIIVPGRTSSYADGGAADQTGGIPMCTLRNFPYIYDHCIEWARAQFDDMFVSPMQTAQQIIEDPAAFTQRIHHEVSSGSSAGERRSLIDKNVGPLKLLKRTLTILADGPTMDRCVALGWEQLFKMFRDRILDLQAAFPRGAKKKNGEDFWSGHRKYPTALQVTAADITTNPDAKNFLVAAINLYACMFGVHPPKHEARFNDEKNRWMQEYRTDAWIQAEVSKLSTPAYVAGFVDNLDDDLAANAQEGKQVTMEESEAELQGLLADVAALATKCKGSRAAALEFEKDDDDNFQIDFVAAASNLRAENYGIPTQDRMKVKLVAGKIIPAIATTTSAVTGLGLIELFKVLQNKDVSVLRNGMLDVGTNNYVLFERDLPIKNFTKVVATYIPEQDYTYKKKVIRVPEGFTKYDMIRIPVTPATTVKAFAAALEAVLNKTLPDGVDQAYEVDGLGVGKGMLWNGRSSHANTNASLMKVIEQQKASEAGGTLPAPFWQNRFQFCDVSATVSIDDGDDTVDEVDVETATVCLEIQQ
Kind of assay: Leishmania donovani Ubiquitin Activating Enzyme (LdE1). Type of assay: functional. The settings on record: 30 µM.

For assay [3], the target named is Sialic acid-binding Ig-like lectin 9 (Homo sapiens) (UniProt Q9Y336). Briefly: Hs-Siglec9 ALPHAscreen SOP 20170721. The settings on record: 10 µM. A general note: In Alpha technology, singlet oxygen from a donor bead excites a nearby acceptor bead.
Sialic acid-binding Ig-like lectin 9 (Homo sapiens), sequence (Q9Y336 whole entry): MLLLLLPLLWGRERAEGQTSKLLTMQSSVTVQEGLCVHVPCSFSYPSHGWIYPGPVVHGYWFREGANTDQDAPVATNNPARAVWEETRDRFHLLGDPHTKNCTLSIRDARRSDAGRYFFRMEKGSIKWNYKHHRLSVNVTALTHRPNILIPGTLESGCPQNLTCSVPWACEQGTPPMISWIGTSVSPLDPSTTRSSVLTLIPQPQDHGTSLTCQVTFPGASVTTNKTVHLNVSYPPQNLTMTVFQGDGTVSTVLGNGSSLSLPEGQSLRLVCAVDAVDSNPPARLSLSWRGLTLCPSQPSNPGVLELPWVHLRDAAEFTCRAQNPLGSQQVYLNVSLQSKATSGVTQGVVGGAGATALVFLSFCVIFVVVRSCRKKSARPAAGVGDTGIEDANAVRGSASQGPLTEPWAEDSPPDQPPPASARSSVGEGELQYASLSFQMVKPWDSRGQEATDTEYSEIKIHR
Another assay has as its system Trypanosoma cruzi. Briefly: Trypanosoma cruzi phosphomannomutase and mannose-1-phosphate guanylyltransferase assay. The class given is functional. The settings on record: 10 µM.
Assay [4] deals with T2, Arginase-2, mitochondrial (Homo sapiens) (UniProt P78540).
T2 sequence (whole entry): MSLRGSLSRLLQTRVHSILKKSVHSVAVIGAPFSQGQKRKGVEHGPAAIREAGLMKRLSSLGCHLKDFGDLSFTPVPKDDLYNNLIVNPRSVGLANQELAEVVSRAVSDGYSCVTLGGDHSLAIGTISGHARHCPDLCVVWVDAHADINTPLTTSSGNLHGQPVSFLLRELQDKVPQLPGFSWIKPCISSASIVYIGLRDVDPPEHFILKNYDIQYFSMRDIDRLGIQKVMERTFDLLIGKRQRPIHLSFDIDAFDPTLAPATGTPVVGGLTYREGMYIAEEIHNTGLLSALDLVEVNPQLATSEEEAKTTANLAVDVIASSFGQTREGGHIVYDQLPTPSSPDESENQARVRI
Briefly: in vitro enzyme assay to detect the production of urea directly proportional to the activity of Arginase II. Note: in the data most compounds retested in dose-response had high values. The class given is functional. The settings on record: 33.3 µM.

Assay [5] concerns the target T3, Proteasome subunit beta (Trypanosoma cruzi) (UniProt O96673).
T3 sequence (whole entry): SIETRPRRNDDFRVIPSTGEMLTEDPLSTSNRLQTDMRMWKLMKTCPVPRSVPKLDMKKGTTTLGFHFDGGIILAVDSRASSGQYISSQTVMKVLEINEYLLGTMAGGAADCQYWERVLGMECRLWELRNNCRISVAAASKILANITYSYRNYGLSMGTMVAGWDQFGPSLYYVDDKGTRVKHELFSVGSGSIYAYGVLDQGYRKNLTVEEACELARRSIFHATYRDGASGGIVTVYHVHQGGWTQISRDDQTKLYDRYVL
Kind of assay: Trypanosoma cruzi proteasome chymotrypsin-like activity (TcProtChymo) assay. Note: in the data most compounds retested in dose-response had high values. Type of assay: functional. The conditions noted are these: 9.37 µM.

For a further assay, the species on record is Homo sapiens. Briefly: To identify inhibition of the IFN signalling (Jak-Stat) pathway via expression of an eGFP reporter gene under the control of an IFN-stimulated response element (ISRE) containing MxA promoter. Type of assay: functional. The settings on record: 30 µM. (In general: A reporter such as luciferase makes a cellular process visible.)
The target in assay [6] is T4, Tyrosyl-tRNA synthetase, putative (Trypanosoma cruzi (strain CL Brener)) (UniProt Q4DSP6).
T4 sequence (whole entry): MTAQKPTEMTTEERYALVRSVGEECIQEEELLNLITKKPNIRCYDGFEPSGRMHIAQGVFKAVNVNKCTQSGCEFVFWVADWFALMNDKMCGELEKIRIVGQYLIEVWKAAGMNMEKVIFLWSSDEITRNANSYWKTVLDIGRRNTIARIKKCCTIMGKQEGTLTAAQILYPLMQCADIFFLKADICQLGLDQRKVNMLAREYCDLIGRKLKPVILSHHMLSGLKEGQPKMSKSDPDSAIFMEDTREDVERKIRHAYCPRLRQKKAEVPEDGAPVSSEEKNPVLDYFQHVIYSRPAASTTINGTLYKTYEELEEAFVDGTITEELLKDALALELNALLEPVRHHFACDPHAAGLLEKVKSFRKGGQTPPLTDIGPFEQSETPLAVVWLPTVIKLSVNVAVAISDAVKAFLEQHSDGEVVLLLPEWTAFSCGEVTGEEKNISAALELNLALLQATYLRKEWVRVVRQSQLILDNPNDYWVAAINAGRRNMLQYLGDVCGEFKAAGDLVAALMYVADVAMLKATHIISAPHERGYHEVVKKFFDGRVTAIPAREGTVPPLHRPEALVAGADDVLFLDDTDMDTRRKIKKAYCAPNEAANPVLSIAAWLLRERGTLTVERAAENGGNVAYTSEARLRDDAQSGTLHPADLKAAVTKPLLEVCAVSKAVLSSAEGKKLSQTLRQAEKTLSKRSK
Briefly: Trypanosoma cruzi tyrosyl tRNA synthetase (TcYRS) _High Tyrosine SOP. Note: in the data most compounds retested in dose-response had high values. Type of assay: functional. The settings on record: 30 µM.

For assay [7], the target named is T4, Tyrosyl-tRNA synthetase, putative (Trypanosoma cruzi (strain CL Brener)). Briefly: Trypanosoma cruzi tyrosyl tRNA synthetase (TcYRS) SOP. Type of assay: functional. The conditions noted are these: 30 µM.
Assay [8] concerns the target Chromo domain-containing protein 1 (Saccharomyces cerevisiae (strain ATCC 204508 / S288c) (Baker's yeast)) (UniProt P32657). Kind of assay: ScCHD-1 Enzyme Inhibition Assay. Note: in the data most compounds retested in dose-response had high values. The class given is functional. The settings on record: 30 µM.

For some assays here: Potency and affinity values are given separately.

Protein translocase subunit SecA (Escherichia coli (strain K12)), sequence (P10408 whole entry): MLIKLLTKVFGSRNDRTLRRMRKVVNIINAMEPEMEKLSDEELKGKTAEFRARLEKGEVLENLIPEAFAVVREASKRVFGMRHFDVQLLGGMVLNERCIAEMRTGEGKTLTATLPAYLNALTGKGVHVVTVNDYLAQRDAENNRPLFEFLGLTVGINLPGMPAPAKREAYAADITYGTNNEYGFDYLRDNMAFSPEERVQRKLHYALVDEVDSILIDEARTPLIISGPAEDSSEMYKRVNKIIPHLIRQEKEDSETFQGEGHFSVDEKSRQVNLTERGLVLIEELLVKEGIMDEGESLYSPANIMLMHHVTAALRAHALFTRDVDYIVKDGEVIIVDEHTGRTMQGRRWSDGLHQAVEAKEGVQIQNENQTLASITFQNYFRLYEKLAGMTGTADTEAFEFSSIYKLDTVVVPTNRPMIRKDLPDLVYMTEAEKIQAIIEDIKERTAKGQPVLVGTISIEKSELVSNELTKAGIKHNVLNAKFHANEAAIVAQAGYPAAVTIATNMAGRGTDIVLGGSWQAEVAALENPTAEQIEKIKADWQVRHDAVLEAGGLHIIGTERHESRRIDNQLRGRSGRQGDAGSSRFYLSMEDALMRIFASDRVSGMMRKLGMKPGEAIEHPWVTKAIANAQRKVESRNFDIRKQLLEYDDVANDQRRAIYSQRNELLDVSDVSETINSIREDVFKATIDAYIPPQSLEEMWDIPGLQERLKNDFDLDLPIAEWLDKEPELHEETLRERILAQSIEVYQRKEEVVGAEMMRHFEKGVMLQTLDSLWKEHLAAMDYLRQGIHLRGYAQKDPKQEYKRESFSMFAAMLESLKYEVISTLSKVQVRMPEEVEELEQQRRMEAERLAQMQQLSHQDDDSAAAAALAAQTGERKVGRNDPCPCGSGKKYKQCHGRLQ
Chromo domain-containing protein 1 (Saccharomyces cerevisiae (strain ATCC 204508 / S288c) (Baker's yeast)), sequence (P32657 whole entry, the tested form may be a part): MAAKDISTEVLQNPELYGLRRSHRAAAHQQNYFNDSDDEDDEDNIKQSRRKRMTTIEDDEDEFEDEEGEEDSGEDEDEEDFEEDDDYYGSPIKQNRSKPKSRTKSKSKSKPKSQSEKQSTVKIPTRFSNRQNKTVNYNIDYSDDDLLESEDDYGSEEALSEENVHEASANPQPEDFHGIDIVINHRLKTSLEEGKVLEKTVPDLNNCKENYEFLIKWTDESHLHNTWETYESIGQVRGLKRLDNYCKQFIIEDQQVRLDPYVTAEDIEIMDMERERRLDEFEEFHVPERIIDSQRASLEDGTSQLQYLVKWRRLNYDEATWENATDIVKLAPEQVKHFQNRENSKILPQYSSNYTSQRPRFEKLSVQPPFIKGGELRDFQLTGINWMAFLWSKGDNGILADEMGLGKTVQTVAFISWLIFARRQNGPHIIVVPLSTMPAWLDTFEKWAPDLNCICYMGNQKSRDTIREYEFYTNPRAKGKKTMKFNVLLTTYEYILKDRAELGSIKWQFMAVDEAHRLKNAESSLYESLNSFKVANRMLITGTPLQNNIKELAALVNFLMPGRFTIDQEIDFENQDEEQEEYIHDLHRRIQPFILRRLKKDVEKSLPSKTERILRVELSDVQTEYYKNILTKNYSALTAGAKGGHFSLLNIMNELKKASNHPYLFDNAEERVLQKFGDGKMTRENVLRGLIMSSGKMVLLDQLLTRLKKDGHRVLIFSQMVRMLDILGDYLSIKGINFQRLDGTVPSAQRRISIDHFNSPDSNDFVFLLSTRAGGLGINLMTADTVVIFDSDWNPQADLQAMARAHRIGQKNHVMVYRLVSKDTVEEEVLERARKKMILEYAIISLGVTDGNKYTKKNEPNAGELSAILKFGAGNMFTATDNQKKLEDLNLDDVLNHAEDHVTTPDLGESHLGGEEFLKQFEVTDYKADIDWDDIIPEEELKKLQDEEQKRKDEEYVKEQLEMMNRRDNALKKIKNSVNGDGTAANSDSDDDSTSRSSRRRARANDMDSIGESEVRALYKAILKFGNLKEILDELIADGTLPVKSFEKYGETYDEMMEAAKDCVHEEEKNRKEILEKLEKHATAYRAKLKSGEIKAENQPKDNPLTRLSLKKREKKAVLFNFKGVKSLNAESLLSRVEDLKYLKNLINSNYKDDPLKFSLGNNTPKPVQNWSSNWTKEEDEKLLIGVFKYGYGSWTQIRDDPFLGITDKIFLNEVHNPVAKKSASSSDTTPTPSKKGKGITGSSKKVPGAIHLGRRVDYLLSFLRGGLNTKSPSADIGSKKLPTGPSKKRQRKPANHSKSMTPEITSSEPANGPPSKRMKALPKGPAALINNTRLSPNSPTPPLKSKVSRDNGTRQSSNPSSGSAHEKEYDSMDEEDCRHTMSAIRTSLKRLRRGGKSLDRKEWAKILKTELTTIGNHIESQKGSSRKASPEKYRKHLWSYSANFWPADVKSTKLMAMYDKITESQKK

`CCc1[nH]ncc1C(=O)N1CCCC(n2ccnc2C(C)C)C1` (stereo not given): the Percent Effect in assay [1] is -3.48%; in assay [2] it was 13.3%; in assay [3], 5.91%; in the assay with Trypanosoma cruzi it was 0%; in [4], 0.887%; in [5], 0.763%. In addition, the Percent Effect in the assay filed under Homo sapiens was 25.5%; in assay [6] it was 3.68%; in [7], 10.3%; in assay [8], -5.4%.
For the molecule `CC(NC(=O)CN(C)S(C)(=O)=O)c1nnc2n1CCCCC2` (stereo not given), the Percent Effect is 1.95% in assay [1]; 13% in assay [2]; 1.1% in assay [3]; -4.48% in the assay with Trypanosoma cruzi; -15% in [4]; 17.2% in [5]. Moreover, the Percent Effect in the assay listed under Homo sapiens was 26.4%; in [6] it was -0.98%; in assay [7], 4.71%; in [8], -8.79%.
In the case of `CCn1ccnc1CN(C)CC1CCCN1c1cccnn1` (stereo not given), the Percent Effect in [1] is -2.58%; in assay [2], 2.67%; in assay [3], -5.89%; in the assay with Trypanosoma cruzi it was 0%; in assay [4], 0.887%; in assay [5], 20.8%. In addition, the Percent Effect in the assay listed under Homo sapiens was 6.16%; in assay [6], 5.79%; in assay [7], 12.8%; in assay [8], -11.5%.
With `CC(C)c1nc(C2CCCN2Cc2ccn(C)c(=O)c2)no1` (stereo not given), the Percent Effect was -2.26% in assay [1]; 15.4% in assay [2]; 1.98% in assay [3]; -0.845% with Trypanosoma cruzi; 7.79% in [4]; 20.1% in assay [5]. For the same molecule, the Percent Effect was 17.1% in the assay filed under Homo sapiens, 6.22% in assay [6], 18.1% in assay [7] and -2.67% in assay [8].
`COc1ccc(CN2CCC3(CC(Nc4ccncn4)C3)C2)c(OC)c1` (stereo not given): the Percent Effect in assay [1] was -3.35%; in assay [2], 9.33%; in assay [3], 5.58%; in the assay with Trypanosoma cruzi, -2.76%; in assay [4], -3.54%; in assay [5], 8.21%. Moreover, the Percent Effect in the assay listed under Homo sapiens is 5.35%; in assay [6] it was 5.29%; in assay [7] it was 7.5%; in [8], -20.7%.
`c1ccc(Cn2ccnc2CN2CCCC2c2noc(C3CC3)n2)cc1` (stereo not given): the Percent Effect in assay [1] is 2.82%; in assay [2], 5.33%; in [3], -7.23%; in the assay with Trypanosoma cruzi it was -5.22%; in assay [4] it was 1.77%; in [5], 19.1%. For the same molecule, the Percent Effect was 15.7% in the assay filed under Homo sapiens, 7.89% in assay [6], 10.3% in assay [7] and -12.1% in assay [8].
Regarding `CCOCC1CC2(CCN(C(=O)c3ccccn3)CC2)CO1` (stereo not given), the Percent Effect was -5.71% in assay [1]; -1.3% in assay [2]; 4.48% in assay [3]; -0.876% with Trypanosoma cruzi; -3.64% in assay [4]; 9.44% in [5]. In addition, the Percent Effect was -3.04% in the assay filed under Homo sapiens, 1.58% in assay [6], 2.56% in assay [7] and -2.76% in assay [8].
On to `CN(C)c1cc(C(=O)N2CCCN(Cc3cscn3)CC2)ccn1`, for which the Percent Effect was -2% in assay [1]; 7.79% in assay [2]; 1.09% in [3]; 2.05% in the assay on Trypanosoma cruzi; 6.76% in assay [4]; -4.39% in assay [5]. The Percent Effect in the assay filed under Homo sapiens is 1.34%; in assay [6] it was 6.86%; in assay [7], 16.5%; in assay [8], -5.32%.
For the molecule `Cc1cc(NC(=O)CCN(CC2CCOC2)C2CC2)no1` (stereo not given), the Percent Effect was -3.2% in assay [1]; 21.3% in assay [2]; -0.377% in [3]; 1.21% with Trypanosoma cruzi; -2.22% in assay [4]; 10.3% in assay [5]. The Percent Effect in the assay filed under Homo sapiens is 8.07%; in assay [6] it was 3.68%; in [7], 15.4%; in [8], -13.2%.
`Cc1c(CN2CCCC(c3[nH]ncc3S(C)(=O)=O)C2)cnn1C` (stereo not given): the Percent Effect in assay [1] was -2.55%; in [2], 22.7%; in assay [3], -0.226%; in the assay on Trypanosoma cruzi it was 3.94%; in assay [4], -5.75%; in assay [5] it was 12.5%. The Percent Effect in the assay filed under Homo sapiens is 11.7%; in assay [6], 3.17%; in assay [7], 17.5%; in assay [8], -24.1%.
Take `COc1cccc(CN2CCCC3(CCN(C(=O)c4ccco4)C3)C2)c1` (stereo not given): the Percent Effect in assay [1] is -3.23%; in [2], 9.09%; in assay [3], 0.7%; with Trypanosoma cruzi it was 0.563%; in [4], 5.02%; in assay [5], 17.8%. Further, the Percent Effect in the assay listed under Homo sapiens was 5.54%; in assay [6], 14.5%; in [7] it was 15%; in [8] it was -3.31%.

(Values after ChEMBL document CHEMBL3988442, “University of Dundee, Small-Polar-MMV Screening Library” (2021).)
